# Records with an inconclusive call do not appear. A call without a number means that no potency is given here. Values without a mark were called inactive. The source made the active and inactive calls. Unless noted, calls follow the shape of the dose curve; as a rule, active = well fitted cell-killing curve with a large enough effect in the repeat runs; inconclusive = weak or mixed curves, or effect the other way; inactive = flat fitted curve, though single readings scatter.
# Target: Estrogen receptor beta (Homo sapiens) (UniProt Q92731)
# Sequence (Q92731 whole entry, looked up): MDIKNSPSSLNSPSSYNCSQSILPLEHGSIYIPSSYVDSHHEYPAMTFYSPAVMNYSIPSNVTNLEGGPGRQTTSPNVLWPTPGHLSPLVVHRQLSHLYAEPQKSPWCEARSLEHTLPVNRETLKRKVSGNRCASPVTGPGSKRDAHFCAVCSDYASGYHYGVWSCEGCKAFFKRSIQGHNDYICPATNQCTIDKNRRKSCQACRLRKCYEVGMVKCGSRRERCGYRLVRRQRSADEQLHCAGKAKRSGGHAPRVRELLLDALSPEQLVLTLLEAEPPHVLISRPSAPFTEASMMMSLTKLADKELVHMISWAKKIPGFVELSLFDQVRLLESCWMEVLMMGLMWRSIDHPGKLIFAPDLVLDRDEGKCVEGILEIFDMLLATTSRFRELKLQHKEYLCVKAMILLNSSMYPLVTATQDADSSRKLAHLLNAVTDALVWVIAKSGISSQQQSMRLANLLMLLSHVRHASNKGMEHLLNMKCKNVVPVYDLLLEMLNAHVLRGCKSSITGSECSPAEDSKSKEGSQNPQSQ
# Test: qHTS assay to identify small molecule agonists of the estrogen receptor beta (ER-beta) signaling pathway (AID 1259377; active = well fitted activation curve with a large enough effect in the signal ratio in the repeat runs, not every such curve was filed as active; the % refers to the signal ratio; also: potency is read from the fitted curve at half-maximal effect)
# Conditions: ER-beta-UAS-bla HEK293T, beta-lactamase FRET ratio, 16 h; series mostly up to 92.4 µM
# How it was run: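 ER-beta-UAS-bla HEK293T (GripTite) cells carrying a UAS-driven beta-lactamase reporter, in medium with 2% charcoal-stripped FBS, were exposed to compounds for 16 hr at 37C; LiveBLAzer B/G FRET substrate was then added and fluorescence read after 2 hours at room temperature.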
row,SMILES,Potency
1,CC1OC(=O)C(C)OC1=O (stereo not given),inactive
2,CCOc1ccc(O)cc1,inactive
3,CN1C[C@H]2c3ccccc3Oc3ccc(Cl)cc3[C@@H]2C1,inactive
4,CC(=O)c1cccc([N+](=O)[O-])c1,inactive
5,CN1Cc2cc(C(=O)N3CCC(C4CCNCC4)CC3)ccc2NC(CC(=O)O)C1=O (stereo not given),inactive
6,Nc1ccc([N+](=O)[O-])c(C(F)(F)F)c1,inactive
7,CCCCCCCCCCO[C@@H]1O[C@H](CO)[C@@H](O)[C@H](O)[C@H]1O,inactive
8,O=P(O)(OCc1ccccc1)OCc1ccccc1,inactive
9,CCC(CC)Nc1ccc(C)c(C)c1,inactive
10,COc1ccc(C(=O)c2ccc(OC)cc2O)c(O)c1,48.9 µM (active)
11,c1ccc(C(O[C@H]2CCCN(CCc3ccc4c(c3)OCO4)C2)c2ccccc2)cc1,inactive
12,CCCCCCCCCOS(=O)(=O)O,inactive
13,C=C1[C@H]2CC[C@@H]3[C@H]2C(C)(C)CCC[C@]13C,inactive
14,Cc1oc(-c2ccccc2)nc1CCOc1cccc2c1ccn2CCC(=O)O,inactive
15,C[N+](C)(C)CCOC(=O)CCC(=O)OCC[N+](C)(C)C,inactive
16,CCCCc1nc2cccnc2n1Cc1ccc(-c2ccccc2-c2nnn[nH]2)cc1,inactive
17,C=CCOc1ccccc1OCC(O)CNC(C)C (stereo not given),inactive
18,c1cc(CCCc2ccncc2)ccn1,inactive
19,Cc1cc(C(=O)O)ccc1[N+](=O)[O-],inactive

# Target: Estrogen receptor beta (Homo sapiens) (UniProt Q92731)
# Test: qHTS assay to identify small molecule antagonists of the estrogen receptor beta (ER-beta) signaling pathway (AID 1259378; active = well fitted inhibition curve with a large enough effect in the signal ratio in the repeat runs, not every such curve was filed as active; the % refers to the signal ratio; also: potency is read from the fitted curve at half-maximal effect)
# Conditions: ER-beta-UAS-bla HEK293T, beta-lactamase FRET ratio, 16 h; series mostly up to 92.4 µM
# How it was run: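 ER-beta-UAS-bla HEK293T (GripTite) cells in 2% charcoal-stripped FBS medium were preincubated 6 hr at 37C, dosed with compound, then stimulated with 1 nM E2 (final) for 16 hr; beta-lactamase reporter read by B/G FRET fluorescence after 2 hr substrate loading.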
SMILES,Potency,"activity, negative = inhibition"
CC1OC(=O)C(C)OC1=O (stereo not given),inactive,–
CCOc1ccc(O)cc1,inactive,–
CN1C[C@H]2c3ccccc3Oc3ccc(Cl)cc3[C@@H]2C1,inactive,–
CC(=O)c1cccc([N+](=O)[O-])c1,inactive,–
CN1Cc2cc(C(=O)N3CCC(C4CCNCC4)CC3)ccc2NC(CC(=O)O)C1=O (stereo not given),inactive,–
Nc1ccc([N+](=O)[O-])c(C(F)(F)F)c1,inactive,–
O=P(O)(OCc1ccccc1)OCc1ccccc1,inactive,–
Brc1c2ccccc2c(Br)c2ccccc12,–,14.5% [at 8.39 µM]
Brc1c2ccccc2cc2ccccc12,inactive,–
CCC(CC)Nc1ccc(C)c(C)c1,inactive,–
COc1ccc(C(=O)c2ccc(OC)cc2O)c(O)c1,inactive,–
CCCCCCCCCOS(=O)(=O)O,inactive,–
C=C1[C@H]2CC[C@@H]3[C@H]2C(C)(C)CCC[C@]13C,inactive,–
Cc1oc(-c2ccccc2)nc1CCOc1cccc2c1ccn2CCC(=O)O,30.6 µM (active),–
C[N+](C)(C)CCOC(=O)CCC(=O)OCC[N+](C)(C)C,inactive,–
C=CCOc1ccccc1OCC(O)CNC(C)C (stereo not given),inactive,–
c1cc(CCCc2ccncc2)ccn1,inactive,–
Cc1cc(C(=O)O)ccc1[N+](=O)[O-],inactive,–

# System: not listed separately
# Test: qHTS assay to identify small molecule agonists of the androgen receptor (AR) signaling pathway in the presence of an antagonist - cell viability counter screen (AID 1259379);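 also: MDA-kb2 human breast cancer cells carrying an MMTV luciferase reporter; nearly all actives have a fitted effect of over 25% in size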
# Conditions: MDA-kb2 viability, CellTiter-Fluor, 16 h; series mostly up to 92.4 µM
# How it was run: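 Cytotoxicity counter-screen run in the same wells as the nilutamide-challenged (3.0 µM final) AR agonist assay in MDA-kb2 cells. Compounds tested at 15 concentrations for 16 h, 37 °C without CO2; CellTiter-Fluor fluorescence read.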
SMILES,Potency,"activity change, negative = cytotoxicity"
CC1OC(=O)C(C)OC1=O (stereo not given),inactive,–
CC(C)Cc1ccc(C(C)C(=O)OCc2ccccn2)cc1 (stereo not given),inactive,–
CCOc1ccc(O)cc1,inactive,–
CN1C[C@H]2c3ccccc3Oc3ccc(Cl)cc3[C@@H]2C1,inactive,–
CC(=O)c1cccc([N+](=O)[O-])c1,inactive,–
CC1CCC(=O)C1=O (stereo not given),inactive,–
O=C(O)c1ccco1,inactive,–
CN1Cc2cc(C(=O)N3CCC(C4CCNCC4)CC3)ccc2NC(CC(=O)O)C1=O (stereo not given),inactive,–
Nc1ccc([N+](=O)[O-])c(C(F)(F)F)c1,inactive,–
CCCCCCCCCCO[C@@H]1O[C@H](CO)[C@@H](O)[C@H](O)[C@H]1O,inactive,–
O=P(O)(OCc1ccccc1)OCc1ccccc1,inactive,–
C=CC1CC2C=CC1C2 (stereo not given),inactive,–
Brc1c2ccccc2c(Br)c2ccccc12,–,0.897% [at 8.39 µM]
Brc1c2ccccc2cc2ccccc12,inactive,–
O=C(OCCc1ccccc1)c1ccccc1,inactive,–
CCC(CC)Nc1ccc(C)c(C)c1,inactive,–
COc1ccc(C(=O)c2ccc(OC)cc2O)c(O)c1,inactive,–

SMILES,Potency,"activity change, negative = cytotoxicity"
c1ccc(C(O[C@H]2CCCN(CCc3ccc4c(c3)OCO4)C2)c2ccccc2)cc1,inactive,–
C[C@@H]1C[C@H]2[C@@H]3CCC4=CC(=O)C=C[C@]4(C)[C@@]3(F)[C@@H](O)C[C@]2(C)[C@@]1(O)C(=O)COC(=O)c1ccncc1,inactive,–
CCCCCCCCCOS(=O)(=O)O,inactive,–
C/C=C(/C(=C/C)c1ccc(OC(C)=O)cc1)c1ccc(OC(C)=O)cc1,inactive,–
ClCCOCCOCCCl,inactive,–
O=C1CCC(=O)O1,inactive,–
C=C1[C@H]2CC[C@@H]3[C@H]2C(C)(C)CCC[C@]13C,inactive,–
COC(C)OC,inactive,–
C[N+](C)(C)CCOC(=O)CCC(=O)OCC[N+](C)(C)C,inactive,–
CCCC(=O)Nc1ccc(O)c(C(C)=O)c1,inactive,–
CCCCc1nc2cccnc2n1Cc1ccc(-c2ccccc2-c2nnn[nH]2)cc1,inactive,–
CC1=CC=C(C(C)C)CC1,inactive,–
C=CCOc1ccccc1OCC(O)CNC(C)C (stereo not given),inactive,–
c1cc(CCCc2ccncc2)ccn1,inactive,–
Cc1cc(C(=O)O)ccc1[N+](=O)[O-],inactive,–
CN(C)c1ccc(CCO)cc1,inactive,–

# From PubChem BioAssay (Tox21)
